The values below come from PubChem BioAssay.

The source made the active and inactive calls. Unless noted, the rule behind the calls is not given here.

Assay [1] relates to XIP peptide (Xip251-270) binding. The experiment in a line: XIP fragment 251-270 binding compounds – biochemical, small-molecule microarray, fluorescence 635/667 nm, 0.1 µg/mL protein, primary screen (AID 1182). As to conditions: fluorescent protein binding, 635 nm, higher = more signal, called active from +8 up or from −8 down.
Assay [2] has as its system XIP peptide (Xip251-270). The experiment in a line: compounds binding XIP fragment 251-270 – biochemical, small-molecule microarray, fluorescence 635/667 nm, 0.5 µg/mL protein, primary screen (AID 1183). As to conditions: fluorescence 635 nm, higher = more signal.
A short description of assay [3]: blood-stage malaria parasite viability loss – strain 3D7, DAPI fluorescence, 100 nL, primary screen (AID 1184).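 Note: parasites grown inside human red blood cells in medium with human serum.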 Particulars: P. falciparum 3D7 growth, 3 d, higher = more signal.
The target of assay [4] is Homeobox protein Hox-A13 (Mus musculus) (UniProt Q62424). Kind of assay: disruptors of Hoxa13 oligonucleotide interaction – biochemical, fluorescence polarization, labeled oligonucleotide, primary screen (AID 1185). As to conditions: Hoxa13:DNA binding, 15 min, higher = more signal, called active from +8 up or from −8 down. A general note: Polarisation of emitted light reports the rotation of a fluorescent probe.
Chain of Homeobox protein Hox-A13 (Mus musculus) (Q62424 whole entry, looked up): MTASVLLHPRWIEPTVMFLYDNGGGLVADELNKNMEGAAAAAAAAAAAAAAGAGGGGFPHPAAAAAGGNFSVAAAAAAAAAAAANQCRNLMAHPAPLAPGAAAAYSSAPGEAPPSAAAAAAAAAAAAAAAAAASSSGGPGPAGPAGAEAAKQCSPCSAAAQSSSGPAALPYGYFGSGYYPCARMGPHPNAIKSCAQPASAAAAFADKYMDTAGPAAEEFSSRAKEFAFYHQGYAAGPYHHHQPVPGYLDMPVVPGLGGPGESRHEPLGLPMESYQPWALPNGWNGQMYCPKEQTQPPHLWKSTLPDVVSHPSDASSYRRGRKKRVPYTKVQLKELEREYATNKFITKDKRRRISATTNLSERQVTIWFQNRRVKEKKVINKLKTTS

A short description of assay [5]: blockers of DNA damage checkpoint Chk1 activation – imaging, HeLa, hydroxyurea, phospho-Chk1 antibody, percent positive cells, primary screen (AID 1186). Particulars: hydroxyurea-induced phospho-Chk1 immunofluorescence imaging, higher = more signal.
Assay [6] is described as follows: blockers of DNA damage checkpoint Chk1 activation – imaging, HeLa, hydroxyurea, phospho-Chk1 nuclear intensity, primary screen (AID 1187). As to conditions: hydroxyurea-induced phospho-Chk1 immunofluorescence imaging, higher = more signal.

As to `NC(=O)N1C(=O)C2C(C1=O)C1C=C(CCCO)C2C(c2cccs2)N1Cc1cccc(OC(F)(F)F)c1` (configuration not stated), the figures for the composite z-score in assay [1] and in assay [2] were 1.07 (inactive) and 0.577, respectively. Further, the z-score in assay [3] was 0.379; in assay [4] it was -6.01 (inactive); in assay [5], -0.356 (inactive); in assay [6], -0.334 (inactive).

Turning to `COc1ccc(-c2nc(-c3ccccc3)c3c(c2C)CO[Si]3(C(C)C)C(C)C)cn1`, the composite z-score is -0.447 (inactive) in assay [1] and -0.447 in assay [2]. Also, the z-score in assay [3] was 0.193; in assay [4] it was -3.37 (inactive); in assay [5], 0.0411 (inactive); in assay [6], 0.126 (inactive).

As for `O=C1c2ccccc2[C@](Cc2ccccc2I)(C(=O)NCC(F)(F)F)[C@H](c2ccc(CO)cc2)N1C1CCCCC1`, the composite z-score in assay [1] was 0.759 (inactive); in assay [2], 0.841. Besides, the z-score in assay [3] was -1.14; in assay [4], -3.97 (inactive); in assay [5], -0.68 (inactive); in assay [6], -0.11 (inactive).

As for `COc1ccc([Si](C)(C)[C@@H]2[C@@H](CC(=O)N(CCO)Cc3ccccc3)O[C@]3(C(=O)N(Cc4cccc(N5C(=O)c6cccc7cccc5c67)c4)c4ccccc43)[C@H]2C)cc1`, the values for the composite z-score in assay [1] and in assay [2] were -0.338 (inactive) and 0.604, respectively. Besides, the z-score in assay [3] is -2.52; in assay [4], -0.625 (inactive); in assay [5] it was -0.512 (inactive); in assay [6], 0.0885 (inactive).

Regarding `O=C1O[C@H](c2ccccc2)[C@H](c2ccccc2)N2[C@H]1[C@@H](C(=O)Nc1nc3ccccc3s1)[C@]1(C(=O)Nc3ccc(C#CCCO)cc31)[C@H]2c1ccc(O)cc1`, the composite z-score in assay [1] was 0.25 (inactive); in assay [2], 0.625. The z-score in assay [3] was 0.902; in assay [4], -1.02 (inactive); in assay [5] it was -0.334 (inactive); in assay [6], -0.376 (inactive).

For `Cc1cc(C)c(C(O)C2C=CC3C(=O)N(c4ccccc4)C(=O)C3N2Nc2ccc(C(C)C)cc2)c(C)c1` (configuration not stated), the composite z-score in assay [1] is 1.21 (inactive); in assay [2] it was 0.736. The z-score in assay [3] was -0.701; in assay [4] it was -3.21 (inactive); in assay [5], 0.609 (inactive); in assay [6], 0.335 (inactive).

On to `O=C1NC(=O)C2C1C=CC(C(O)c1cccc3ccccc13)N2Nc1ccc(Cl)cc1Cl` (configuration not stated), for which the composite z-score in assay [1] was 1.46 (inactive); in assay [2] it was 0.497. The z-score in assay [3] is -0.0879; in assay [4] it was -4.57 (inactive); in assay [5], 0.461 (inactive); in assay [6], 0.3 (inactive).

Consider `COc1ccc(NC(=O)O[C@H]2[C@H](OC(=O)Nc3ccccc3)[C@H](OC(=O)Nc3ccccc3)[C@@H](OC)O[C@@H]2CO)cc1`, for which the composite z-score in assay [1] is 0.635 (inactive); in assay [2], 0.934. Besides, the z-score was -2.37 in assay [3], -6.24 (inactive) in assay [4], 0.131 (inactive) in assay [5] and 0.288 (inactive) in assay [6].

As to `C=C(/C(=C/C[C@@H](OC(C)=O)c1cccc(OCCO)c1)c1cc(C(=O)OC)ccc1OC)C(C)C`, the composite z-score is -0.139 (inactive) in assay [1] and 0.567 in assay [2]. The z-score in assay [3] was -3.06; in assay [4] it was -5.59 (inactive); in assay [5], -0.541 (inactive); in assay [6] it was -0.42 (inactive).

For `CCCC[C@@H](O)C1=C(COc2ccccc2)C[C@H]2C(=O)N(C)C(=O)[C@H]2[C@H]1CO`, the composite z-score in assay [1] was -0.35 (inactive); in assay [2], -0.442. Besides, the z-score in assay [3] was -0.764; in assay [4] it was -3.48 (inactive); in assay [5], -1.66 (inactive); in assay [6], -1.41 (inactive).

On to `C[N+](C)(C)CCCCCCNC(=O)[C@H]1C[C@H]2C(=O)NCC(=O)N2[C@H]1c1ccc(O)cc1`, for which the results for the composite z-score in assay [1] and in assay [2] were 0.537 (inactive) and 0.815, respectively. Moreover, the z-score in assay [3] is 0.089; in assay [4], -2.39 (inactive); in assay [5], -0.458 (inactive); in assay [6], -0.132 (inactive).

In the case of `COCCOC(=O)N1C(=O)[C@@]2(c3cc(C#Cc4ccc(OC)cc4)ccc31)[C@H](c1ccc(O)cc1)N1[C@H](c3ccccc3)[C@H](c3ccccc3)OC(=O)[C@H]1[C@@H]2C(=O)N1CCCCCCC1`, the composite z-score in assay [1] was 0.711 (inactive); in assay [2] it was 0.436. The z-score is -1.55 in assay [3], 1.36 (inactive) in assay [4], -0.0871 (inactive) in assay [5] and -0.171 (inactive) in assay [6].

For `COCCOC(=O)N1C(=O)[C@@]2(c3cc(C#CC4=CCCCC4)ccc31)[C@H](C(N)=O)[C@H]1C(=O)O[C@H](c3ccccc3)[C@H](c3ccccc3)N1[C@@H]2c1ccccc1OCCO`, the composite z-score in assay [1] is 0.859 (inactive); in assay [2] it was 0.823. The z-score in assay [3] is -2.03; in assay [4] it was -1.26 (inactive); in assay [5], -0.176 (inactive); in assay [6], -0.46 (inactive).

For the compound `C[N+](C)(C)CCCC[C@@H]1NC(=O)[C@H]2C[C@@H](C(=O)NCCCCCCN)[C@@H](c3ccc(O)cc3)N2C1=O`, the composite z-score in assay [1] is -0.465 (inactive); in assay [2], 0.825. Further, the z-score in assay [3] is -0.104; in assay [4], -1.61 (inactive); in assay [5] it was 0.181 (inactive); in assay [6], 0.0555 (inactive).

As to `CC(C)N1C(=O)c2ccccc2[C@@H](C(=O)NC2CC2)[C@@H]1c1ccc(CO)cc1`, the composite z-score in assay [1] was 0.11 (inactive); in assay [2] it was 0.461. The z-score in assay [3] was 0.314; in assay [4] it was -2.99 (inactive); in assay [5], -0.0392 (inactive); in assay [6] it was -0.0337 (inactive).

As to `C=C[C@@H](OC)[C@H](OC(=O)Nc1ccc(SC)cc1)c1ccc(O)c(F)c1`, the composite z-score in assay [1] is 0.313 (inactive); in assay [2], 0.0562. Further, the z-score in assay [3] was -0.386; in assay [4], -4.2 (inactive); in assay [5], -0.337 (inactive); in assay [6] it was -0.23 (inactive).

In the case of `COCCOC(=O)N1C(=O)[C@@]2(c3cc(C#Cc4ccc(OC)cc4)ccc31)[C@H](C(=O)Nc1nc3ccccc3s1)[C@H]1C(=O)O[C@H](c3ccccc3)[C@H](c3ccccc3)N1[C@@H]2c1ccc(OCCO)cc1`, the composite z-score is 0.127 (inactive) in assay [1] and 0.623 in assay [2]. For the same compound, the z-score in assay [3] is -1.69; in assay [4] it was 2.34 (inactive); in assay [5], 0.0676 (inactive); in assay [6] it was 0.0745 (inactive).
